Source: PubChem BioAssay (Johns Hopkins Ion Channel Center)
KCNQ2 enhance – potentiators of rat KCNQ2 potassium channel; 310,000 tested, 0.54% active; B-score at 10 µM; Potassium voltage-gated channel subfamily KQT member 2 (Rattus norvegicus), O88943; CHO-K1 KCNQ2, FluxOR thallium flux fluorescence; stronger effect = higher value;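 active = fluorescence ratio B-score at least 3 SD of library B-scores, with initial fluorescence B-score within 3 of them, cut at about 5.3 in these data; same plate scores as AID 2156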;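 note: B-score of peak minus minimum over baseline fluorescence ratio after K+ and Tl+ stimulus; positive B-score means potentiation of KCNQ2 with more thallium influx and brighter signal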
Target sequence (O88943 whole entry, looked up): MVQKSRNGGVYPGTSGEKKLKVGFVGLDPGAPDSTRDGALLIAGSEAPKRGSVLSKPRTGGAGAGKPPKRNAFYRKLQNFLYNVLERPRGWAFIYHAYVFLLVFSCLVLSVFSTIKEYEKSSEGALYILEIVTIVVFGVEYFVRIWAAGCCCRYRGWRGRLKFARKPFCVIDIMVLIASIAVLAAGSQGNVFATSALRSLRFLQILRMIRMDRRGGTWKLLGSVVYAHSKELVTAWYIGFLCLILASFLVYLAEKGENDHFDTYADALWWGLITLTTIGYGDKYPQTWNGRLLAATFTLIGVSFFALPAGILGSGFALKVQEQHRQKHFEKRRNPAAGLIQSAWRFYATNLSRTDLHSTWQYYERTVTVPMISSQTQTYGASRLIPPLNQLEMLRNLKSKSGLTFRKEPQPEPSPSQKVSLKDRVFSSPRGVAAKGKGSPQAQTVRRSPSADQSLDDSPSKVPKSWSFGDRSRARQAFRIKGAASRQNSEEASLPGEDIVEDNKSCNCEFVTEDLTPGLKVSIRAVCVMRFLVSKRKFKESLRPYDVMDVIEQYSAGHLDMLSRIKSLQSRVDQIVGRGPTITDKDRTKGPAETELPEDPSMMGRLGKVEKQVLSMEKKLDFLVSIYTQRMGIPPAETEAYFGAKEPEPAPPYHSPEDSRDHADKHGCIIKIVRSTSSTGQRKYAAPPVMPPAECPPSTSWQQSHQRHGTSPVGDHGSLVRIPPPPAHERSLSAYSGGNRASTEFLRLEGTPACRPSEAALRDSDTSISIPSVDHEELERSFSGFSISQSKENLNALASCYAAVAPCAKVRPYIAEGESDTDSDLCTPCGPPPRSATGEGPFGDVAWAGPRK
KCNQ2 block – rat KCNQ2 potassium channel inhibitors, primary screen, cell-based, CHO-K1, FluxOR thallium flux, B-score | 310,000 tested, 1.1% active | AID 2156, 2009 | Potassium voltage-gated channel subfamily KQT member 2 (Rattus norvegicus), O88943 | 20 min; stronger effect = lower value | B-score at 10 µM;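 active = fluorescence ratio B-score at most minus 3 library SDs, with starting brightness B-score within 2 library SDs, cut at about -5.5 in these data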
* = called active by the depositor; i = inactive; · = no result shown. Compounds with a hit are over-represented: about 1.6% of the library has one in this group of screens.

SMILES | KCNQ2 enhance | KCNQ2 block
COc1cccc(-c2cc(C(=O)NC3CCCC3)c3ccccc3n2)c1 | · | i
O=C1C2CC=CCC2C(=O)N1c1ccc(N2CCN(c3ccccn3)CC2)c([N+](=O)[O-])c1 (stereo not given) | 1.6 | i
O=C(CSc1nnc(SCc2ccc(Cl)cc2)s1)c1ccc2c(c1)OCO2 | · | i
Cc1ccc(Nc2cc(C)nc(-c3ccccc3)n2)cc1 | 0.08 | i
CCC(CO)n1c(SCc2cc(=O)oc3cc(C)ccc23)nc2ccccc2c1=O (stereo not given) | -7.7 | -7.7*
COc1cc2[nH]c(C(=O)NCCc3ccccc3)cc2c(OC)c1OC | 0.23 | i
CCN(CC)S(=O)(=O)c1ccc(-n2c(=O)c(C(C)C)c(C)n2C)cc1 | 0.14 | i
O=C(Nc1ccc(S(=O)(=O)N2CCCC2)cc1)C1CCCCC1 | 1.3 | i
CC1CC(C)CN(C(=O)CSc2nnc(N)s2)C1 (stereo not given) | 0.68 | i
CCCN(CCC)C(C(=O)Nc1cccc(OC)c1)c1ccccc1 (stereo not given) | -5.9 | -5.9*
Cc1cccc(CS(=O)(=O)c2ncc(CO)n2C)c1 | 1.5 | i
COc1ccc(C(CNC(=O)c2ccc3c(c2)OCCO3)N(C)C)cc1 (stereo not given) | · | i
CCN(CC)S(=O)(=O)c1ccc(Cl)c(OC)c1 | 1.6 | i
Cc1cc(C(=O)NCCc2ccccc2)c2cc(F)ccc2n1 | · | i
CN(C)CCNC(=O)c1ccc(COc2ccc(Cl)cc2Cl)cc1 | -7.6 | -7.6*
CC(=O)ONC(=Nc1ccccc1)c1nonc1N | · | i
Cc1ccc(-c2csc3nc[nH]c(=S)c23)cc1 | 14* | i
CCOc1ccc(C2C(C(=O)OC)=CN(C(C)c3ccccc3)C=C2C(=O)OC)cc1 (stereo not given) | -7.4 | -7.4*
CC(C)(C)c1ccccc1N=Cc1ccc2ccccc2n1 | -6.4 | -6.4*
CCC(C)n1c(=S)[nH]c2ccccc2c1=O (stereo not given) | 6.8* | i
CCN(CC)S(=O)(=O)c1cccc(-c2nnc(SCC#N)n2Cc2ccccc2)c1 | -5.7 | -5.7*
CN1CC(c2ccc(C#N)cc2)C2(COc3ccccc3C2=O)C12C(=O)Nc1ccccc12 (stereo not given) | · | i
CCCOCc1ccc(O)c2ncccc12 | 3.8 | i
Cc1cccc(CN2CCN(C(c3ccccc3)c3ccc(Cl)cc3)CC2)c1 (stereo not given) | -5.9 | -5.9*
Cn1nc(C(F)(F)F)c(/C=N/OC(=O)c2ccccc2)c1Sc1ccc(Cl)cc1 | -5.7 | -5.7*
SMILES | KCNQ2 enhance | KCNQ2 block
COc1cc(/C=C/C(=O)N2CCCc3ccccc32)cc(OC)c1OC | · | i
CCOC(=O)/C(C(=O)Nc1ccc(Cl)cc1Cl)=C1/NC(C)(C)Cc2ccccc21 | -6.3 | -6.3*
COc1ccc(CNC(NC(=O)c2ccccc2)(C(F)(F)F)C(F)(F)F)cc1 | · | i
Cc1cc(C)c2c(N)c3cccc(C)c3nc2n1 | 1 | i
CS(=O)(=O)c1ccccc1C(=O)Nc1cccc2ncccc12 | · | i
O=C(NC(=S)N(CCc1ccccc1)CCc1ccccc1)c1ccco1 | 16* | i
O=C(Nc1cccc(-n2cnnn2)c1)c1cnccc1Cl | · | i
CCOC(=O)C1CCN(C(=O)CCCn2nc(C)c3c(C)n(-c4ccc(C)cc4)nc3c2=O)CC1 | · | i
CC(C)CC(=O)Nc1nnc(SCC(=O)Nc2nccs2)s1 | 0.62 | i
COc1ccc(NC(=O)C(Sc2nnc(-c3ccncc3)n2-c2ccccc2C)c2ccccc2)cc1Cl (stereo not given) | -5.5 | -5.5*
O=C1OCCC1Sc1nc2ccccc2c(=O)n1Cc1ccc(F)cc1 (stereo not given) | 6.3* | i
Cc1ccccc1OCc1nc2ccccc2[nH]1 | -6.6 | -6.6*
O=C(Nc1ccccc1C(=O)NC(Cc1ccc(O)cc1)C(=O)O)c1ccccc1 (stereo not given) | 1.1 | i
CCN1CCN(CCNC(=O)c2cc(Cl)c(NC(=O)C3=C(C)OCCS3)cc2OC)CC1 | 0.52 | i
Nc1cccc(P(=O)(c2ccccc2)c2ccccc2)c1 | · | i
O=C(OC(C(=O)Nc1ccc(Cl)c(C(F)(F)F)c1)c1ccccc1)C1=COCCO1 (stereo not given) | · | i
CCCCCCCCCNC(=O)[C@H](NC(=O)COc1ccccc1)[C@@H]1NC(C(=O)OC)C(C)(C)S1 (stereo not given in full) | -6.3 | -6.3*
CC(NC(=O)c1ccc(F)cc1)C1CC2CCC1C2 (stereo not given) | · | i
CC(C)c1ccc2[nH]c3nc(SCC(=O)N4CCOCC4)nnc3c2c1 | 0.78 | i
CN1CCN(S(=O)(=O)c2cccc(C(=O)Nc3ccc(Br)cc3Br)c2)CC1 | 1 | i
COc1c(Cl)cc(-c2noc(C)c2C(=O)NCc2ccccc2)cc1Cl | 4.4 | i
Oc1ccc2ccccc2c1C=Nc1ccccc1Br | · | i
COC(=O)C1=C(CCc2ccccc2)NC(=O)NC1c1ccc(Br)cc1 (stereo not given) | 0.8 | i
COc1ccc(CC(NC(C)=O)C(=O)NC2CCN(S(=O)(=O)c3ccc(NC(C)=O)cc3)CC2)c(OC)c1 (stereo not given) | · | i
COc1ccc(C2NC(C(=O)O)Cc3c2[nH]c2ccccc32)cc1CN1CCN(c2ccc(F)cc2)CC1 (stereo not given) | -5.7 | -5.7*
CC(C)[C@H](NC(=O)OC(C)(C)C)c1nnc(S(=O)(=O)Cc2c(F)cccc2Cl)o1 | 0.91 | i
COc1ccccc1OCCNS(=O)(=O)c1ccc2oc3ccccc3c2c1 | · | i
